This note sets out measurements from PubChem BioAssay (NCATS).

What all share (assay): qHTS profiling for inhibitors of Plasmodium falciparum proliferation (AID 504749); also: nearly all actives have a fitted effect of over 60% in size
Holding throughout (conditions): P. falciparum in erythrocytes, SYBR Green DNA, 72 h; series mostly up to 28.7 µM

The subject of one assay is CP268. In a few lines:
(§1)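 P. falciparum-infected erythrocytes (0.3% parasitemia, 2.5% hematocrit final) were exposed to compounds for 72 h at 37 C in 5% CO2, then lysed with SYBR Green buffer overnight at room temperature; parasite DNA fluorescence was normalized to artemisinin and DMSO controls.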

For another assay, the system named is CP269. The gist of the method:
as §1

For a further assay, the system named is CP286. In a few lines: as §1
In the next assay the test system is CP291. The gist of the method:
as §1

The next assay relates to CP297. The gist of the method:
as §1

The subject of a further assay is CP305. In a few lines: as §1
The subject of a further assay is CP315. In a few lines:
as §1

The next assay concerns CP325. In a few lines:
as §1

The next assay relates to CP329. The gist of the method: as §1
For another assay, the system named is CP335. In a few lines: as §1

Records with an inconclusive call do not appear. Active and inactive are the calls of the source. Calls follow the shape of the dose curve; as a rule, active = well fitted inhibition curve with a large enough effect; inconclusive = small, poorly fitted or top-dose-only effect; inactive = flat fitted curve, though single readings scatter.
Potency is read from the fitted curve at half-maximal effect.

In the case of `CCC(C(=O)O)C1CCC(C)C(C(C)C(O)C(C)C(=O)C(CC)C2OC3(C=CC(O)[C@@]4(CC[C@](C)(C5CC[C@@](O)(CC)C(C)O5)O4)O3)C(C)CC2C)O1` (some centres not stated), the Potency was 1070 nM (active) with CP268; 675 nM (active) in the assay on CP269; 794 nM (active) with CP286; 675 nM (active) in the assay on CP291; 757 nM (active) in the assay with CP297; 675 nM (active) with CP305. The Potency with CP315 was 478 nM (active); with CP325, 849 nM (active); in the assay with CP329 it was 601 nM (active); with CP335, 379 nM (active).
For `COc1cccc2c1C(=O)c1c(O)c3c(c(O)c1C2=O)C[C@@](O)(C(=O)CO)C[C@@H]3O[C@H]1C[C@H](N)[C@H](OC2CCCCO2)[C@H](C)O1` (some centres not stated), the Potency is 8490 nM (active) with CP268; 5360 nM (active) in the assay on CP269; 2000 nM (active) with CP286; 6750 nM (active) with CP291; 6750 nM (active) in the assay with CP297; 6010 nM (active) in the assay with CP305. The Potency with CP315 was 16900 nM (active); with CP325 it was 7570 nM (active); with CP329 it was 6750 nM (active); in the assay with CP335 it was 3010 nM (active).
As to `OCC(O)C(O)C(O)CO` (configuration not stated), the Potency entry in the assay with CP268, with CP269, with CP286, in the assay with CP291, with CP297 and in the assay on CP305 was “inactive” in each case. Further, the Potency entry in the assay on CP315, in the assay on CP325, with CP329 and with CP335 was “inactive” in each case.
As for `COc1ccc([C@@H]2CNC(=O)C2)cc1OC1CCCC1`, the Potency entry in the assay on CP268, with CP269, with CP286, in the assay with CP291, in the assay with CP297 and with CP305 was “inactive” in each case. Moreover, the Potency entry in the assay on CP315, in the assay on CP325, in the assay on CP329 and with CP335 was “inactive” in each case.
As for `CCCCCCCCCCCC(CC1OC(=O)C1CCCCCC)OC(=O)C(CC(C)C)NC=O` (configuration not stated), the values for the Potency in the assay on CP286 and in the assay with CP335 were 1000 nM (active) and 675 nM (active), respectively. Besides, the Potency entry in the assay with CP315 is “inactive”.
`COc1ccc2c(c1OC)C(=O)OC2[C@H]1c2c(cc3c(c2OC)OCO3)CCN1C` (some centres not stated): the Potency entry in the assay with CP268, in the assay with CP269, with CP286, in the assay on CP291, in the assay with CP297 and with CP305 was “inactive” in each case. For the same compound, the Potency entry in the assay with CP315, with CP325, in the assay on CP329 and in the assay on CP335 was “inactive” throughout.
On to `Nc1nc2c(c(=O)[nH]1)N(C=O)[C@H](CNc1ccc(C(=O)N[C@@H](CCC(=O)O)C(=O)O)cc1)CN2`, for which the Potency result with CP268, with CP269, in the assay on CP286, in the assay on CP297, with CP305 and with CP315 was “inactive” in each case. Also, the Potency result with CP325, in the assay on CP329 and with CP335 was “inactive” each time.
